# A selection: hits, their analogues and other compounds. The true share with any hit is near 3.6%.
# AmpC detergent – qHTS Inhibitors of AmpC Beta-Lactamase (assay with detergent); P00811; Potency, µM (doses to about 114 µM), actives largely listed as inhibitors; AID 485294, 2010; 370,000 tested, 0.041% active; AmpC hydrolysis of nitrocefin, absorbance 480 nm, 0.01% Triton; further: nearly all actives have a fitted effect of over 25% in size
# Target sequence (P00811 whole entry, looked up): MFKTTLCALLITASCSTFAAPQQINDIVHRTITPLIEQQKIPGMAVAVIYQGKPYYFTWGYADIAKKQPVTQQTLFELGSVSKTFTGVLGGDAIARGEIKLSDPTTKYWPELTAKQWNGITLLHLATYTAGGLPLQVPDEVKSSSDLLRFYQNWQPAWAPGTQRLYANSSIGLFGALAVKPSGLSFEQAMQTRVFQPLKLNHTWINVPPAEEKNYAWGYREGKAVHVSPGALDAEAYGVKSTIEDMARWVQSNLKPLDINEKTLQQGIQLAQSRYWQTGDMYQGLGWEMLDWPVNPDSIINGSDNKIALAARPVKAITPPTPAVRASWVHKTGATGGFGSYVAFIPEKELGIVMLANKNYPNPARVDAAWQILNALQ
#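 20 mM phosphate pH 7.0 + 0.01% (detergent screen) or 0.0001% Triton X-100; 5.3 nM AmpC reagent; cpd preinc 15 min RT; nitrocefin (800 uM stock) to start; A480 q20 s × 4 min; Activity was normalised to no-enzyme and no-compound control wells.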
# Sm TGR inh – qHTS Assay for the Inhibitors of Schistosoma Mansoni Peroxiredoxins; Schistosoma mansoni thioredoxin glutathione reductase (TGR), Q962Y6; purified TGR, DTNB reduction, TNB absorbance 405 nm; Potency, µM (highest dose often 114 µM), hits mostly inhibitors; 360,000 tested, 3% active; further: nearly all actives have a fitted effect of over 60% in size
#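 TGR 20 nM + NADPH 100 uM (dispensed conc.), cpd preinc 15 min RT; start with NADPH (500 uM addition) then DTNB (15 mM addition). Kinetic TNB absorbance, 405 nm filter. Four-parameter Hill fit across titration.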
# Giardia FBPA inh-1 – qHTS Assay for Inhibitors of Fructose-1,6-bisphosphate Aldolase from Giardia Lamblia | A8B2U2 | purified Giardia FBPA | Potency, µM (top dose mostly 59.6 µM), most hits filed as inhibitors | 290,000 tested, 0.71% active; further: nearly all actives have a fitted effect of over 55% in size
#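 40 nM FBPA preincubated 10 min at RT with compound (up to 57.5 uM final), then substrate plus GAPDH/TPI/NAD/arsenate coupling and diaphorase/resazurin added. Fluorescence read after 20 min at RT, 525/598 nm.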
# AmpC no deterg – qHTS Inhibitors of AmpC Beta-Lactamase (assay without detergent). Potency, µM (titrated, usually from 57.1 µM), actives largely listed as inhibitors. P00811. AmpC nitrocefin hydrolysis, absorbance 480 nm, 0.0001% Triton. 330,000 tested, 0.52% active; further: nearly all actives have a fitted effect of over 20% in size
#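 AmpC (5.3 nM in the dispensed reagent) in 20 mM phosphate pH 7.0 with 0.01% (detergent screen) or 0.0001% Triton X-100 was preincubated with compounds for 15 min at room temperature. Nitrocefin was then added from an 800 uM solution, and hydrolysis was followed at 480 nm.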
# Giardia growth – qHTS Assay for Inhibitors of Fructose-1,6-bisphosphate Aldolase from Giardia Lamblia: Giardia lamblia growth inhibition | Potency, µM (titrated, usually from 57.5 µM), hits mostly inhibitors | Giardia lamblia trophozoite growth inhibition | shares compounds with Giardia FBPA inh-1 | 1,500 tested, 5% active;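 further: trophozoites exposed to compound for 48 h at 37 °C; nearly all actives have a fitted effect of over 70% in size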
# Mammalian tox – qHTS Assay for Inhibitors of Fructose-1,6-bisphosphate Aldolase from Giardia Lamblia: Mammalian cellular toxicity. 1,500 tested, 4% active. mammalian cell viability counter-screen, qHTS. AID 2786, 2010. Potency, µM (highest dose often 57.5 µM), actives largely listed as inhibitors. shares compounds with Giardia FBPA inh-1;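 further: Chinese hamster ovary cells used as mammalian cytotoxicity surrogate; viability measured as cellular ATP by luminescence; compound exposure lasted 48 h before reading; nearly all actives have a fitted effect of over 60% in size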
# Giardia FBPA inh-2 – qHTS Assay for Inhibitors of Fructose-1,6-bisphosphate Aldolase from Giardia Lamblia: Primary screen confirmation | shares compounds with Giardia FBPA inh-1 | purified Giardia aldolase enzyme activity, qHTS | Potency, µM (doses to about 57.5 µM), usual class: inhibitors | 1,500 tested, 5% active | AID 2787, 2010; further: nearly all actives have a fitted effect of over 45% in size
# Rabbit FBPA inh – qHTS Assay for Inhibitors of Fructose-1,6-bisphosphate Aldolase from Giardia Lamblia: Rabbit FBPA Selectivity. 1,500 tested, 4% active. Potency, µM (highest dose often 57.5 µM), most hits filed as inhibitors. AID 2794, 2010. shares compounds with Giardia FBPA inh-1. Rabbit muscle FBPA enzyme inhibition, selectivity counter-screen; further: nearly all actives have a fitted effect of over 60% in size
# GAPDH coupling – qHTS Assay for Inhibitors of Fructose-1,6-bisphosphate Aldolase from Giardia Lamblia: Coupling assay counterscreen confirmation | shares compounds with Giardia FBPA inh-1 | GAPDH coupling enzyme counterscreen, biochemical, qHTS | Potency, µM (series often up to 57.5 µM), usual class: inhibitors | 1,500 tested, 6% active | AID 2795, 2010; further: nearly all actives have a fitted effect of over 55% in size
# Hits are given with their value; – = inactive; ? = inconclusive; · = no result given; ! = a repeat was not active; [ ] = dose if it differs, or a comment. The call rests on the fitted dose curve; in most records, active means well fitted curve in the direction sought with a large enough effect; inconclusive means small, poorly fitted or top-dose-only effect, or another doubt; inactive means no such curve, though single readings can be large; an effect the other way counts as inactive or inconclusive.
SMILES,AmpC detergent,Sm TGR inh,Giardia FBPA inh-1,AmpC no deterg,Giardia growth,Mammalian tox,Giardia FBPA inh-2,Rabbit FBPA inh,GAPDH coupling
CN(CCOc1ccccc1)CC(=O)Nc1ccc(Cl)c(S(=O)(=O)N(C)C)c1,?,–,16µM,–,–[10.4 µM],–,–,–,–
CN(C)C(=O)CNc1n[nH]c(=S)[nH]c1=O,–,–,16µM,–,?,–,–,–,–
CC1(C)CCc2c([nH]c3ccccc3c2=O)O1,–,–,–,–,·,·,·,·,·
O=C(O)c1cccc(-c2ccc(/C=N/Nc3nn[nH]n3)o2)c1,–,–,16µM,–,–,–,–,–,–
Cn1nc(C(=O)N2CCCC2)c2ccccc2c1=O,–,–,–,–,·,·,·,·,·
O=C(CCCOc1ccc(Cl)cc1Cl)Nc1ccc(O)cc1C(=O)O,–,–,–,–,·,·,·,·,·
COc1ccccc1/C=C/C(=O)NNC(=O)c1cc(C)oc1C,–,–,·,–,·,·,·,·,·
Cc1cccc(OCCSc2nc(N)cc(N)n2)c1,–,–,16µM,–,–,–,–,–,–
COCCCOc1ccnc(CS(=O)c2nc3ccccc3[nH]2)c1C (stereo unspecified),?,–,2µM!,–,?,–,–,–,–
CCc1ccc(OCCn2ccnc2)cc1,–,–,25.1µM,–,?,–,–,–,–
COc1c(O)ccc(/C=C(\C#N)c2nc3ccccc3[nH]2)c1[N+](=O)[O-],–,–,?,–,?,–,–,–,–
COC(=O)C1=C(C)N(Cc2ccccc2)C(=O)N[C@H]1c1ccco1,·,·,–[12.9 µM],·,·,·,·,·,·
O=C(NC1CCCCCC1)c1ccc[nH]c1=S,–,–,16µM,–,?,–,–,–,–
Cc1cc(C(=O)OCC(=O)N(C)c2ccccc2)c(C)o1,·,·,·,–,·,·,·,·,·
Cc1onc(-c2ccccc2)c1NC(=O)N(CCC#N)Cc1ccccc1,–,–,–,–,·,·,·,·,·
CN(C)S(=O)(=O)c1cc(NC(=O)CNCc2ccccc2)ccc1Cl,–,–,?,–,·,·,·,·,·
COCC(=O)OC/C(O)=C(\C#N)c1nc2ccccc2[nH]1,–,–,16µM,–,–[10.4 µM],?,–,–,–
Cc1c(CCO)c(=O)n2c([nH]c3ccccc32)c1C#N,–,–,25µM,–,–,–,–,–,–
CCOC(=O)C1CCCN(CC(=O)Nc2c(F)c(F)c(F)c(F)c2F)C1 (stereo unspecified),–,–,–,–,·,·,·,·,·
CS(=O)(=O)NCC(c1ccco1)N1CCN(c2ccccc2)CC1 (stereo unspecified),–,–,·,·,·,·,·,·,·
COc1ccc(NC(=O)c2c(-c3ccc(C)cc3)nnc3ccccc23)c(OC)c1,–,–,·,·,·,·,·,·,·
CSc1cccc(NC(=S)N2CCC(N(C)C3CCCCC3)CC2)c1,–,45µM,13µM,–,?,–,–,–,–
Cn1nc(C(=O)NNC(=O)c2ccccc2Br)c2ccccc2c1=O,–,–,·,–,·,·,·,·,·
Cc1cccc(OCCn2ccnc2)c1C,–,–,22.4µM,–,–,–,–,–,–
CCOC(=O)CN1C(=O)S/C(=C/c2ccco2)C1=O,?,?,–,–,·,·,·,·,·
Fc1ccc(CN2CCN(C(c3ccccc3)c3ccccc3)CC2)cc1,?,–,25.1µM,–,?,–,–,–,–
O=C(Nc1ccccc1)Oc1ccc[nH]c1=O,–,50.1µM,1.41µM,–,–,?,0.231µM,0.73µM,2.59µM
COc1ccc(-n2c(C)cc(/C=N/Nc3nnc(C)n3N)c2C)cc1,?,?,6.3µM,–,–[10.4 µM],–,20µM,?,?
Cc1onc(-c2c(Cl)cccc2Cl)c1C(=O)NC(=S)N1CCOCC1,–,–,3.97µM,–,–,?,–,–,–
Cc1cc(NC(=O)c2nn(C)c(C)c2Br)no1,–,–,·,–,·,·,·,·,·

# Compound activity as filed in PubChem BioAssay.
